# In the supplement of paper PMC12024424:
# Counter-ions that a name gives are not always drawn.
# Tests used:
# [1] = tested on: Staphylococcus aureus Sa2 (MRSA, cystic fibrosis isolate); assay: growth reduction vs untreated control (OD550); higher = stronger antibacterial activity; conditions: 0.1 mM; 24 h
# Protocol: (§1)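 Single-dose screen of the MedChem Express Drug Repurposing Library (0.1 mM, 1% DMSO) against planktonic MRSA S. aureus Sa2 (CF isolate) in TSB in 96-well plates, 37 °C aerobic, 24 h. Assays were run in triplicate and repeated twice.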
# [2] = tested on: Staphylococcus aureus Sa2 (MRSA, cystic fibrosis isolate); assay: growth reduction vs untreated control (viable cell count); higher = stronger antibacterial activity; extreme values may be limits of the assay; conditions: 0.1 mM; 24 h
# Protocol: as §1
SMILES,growth reduction [1],growth reduction [2]
CCN(CC)CCN(Cc1ccc(-c2ccc(C(F)(F)F)cc2)cc1)C(=O)Cn1c(SCc2ccc(F)cc2)nc(=O)c2c1CCC2 [Darapladib],100%,100%
Clc1ccc(COC(Cn2ccnc2)c2ccc(Cl)cc2Cl)cc1 (configuration not stated) [Econazole (nitrate)],100%,100%
N#Cc1ccc(Oc2ccc3c(c2)COB3O)cc1 [Crisaborole],100%,100%
Cc1cnc(NC(=O)Nc2cc(Br)c(C)cc2OC[C@@H]2CNCCO2)cn1 [Rabusertib],100%,100%
Nc1ncccc1-c1nc2ccc(-c3ccccc3)nc2n1-c1ccc(C2(N)CCC2)cc1 [Miransertib],97.6%,95%
CC1(C)CC[C@]2(NC(=O)C(C)(F)F)CC[C@]3(C)[C@H](C(=O)C=C4[C@@]5(C)C=C(C#N)C(=O)C(C)(C)[C@@H]5CC[C@]43C)[C@@H]2C1 [Omaveloxolone],100%,100%
CC/C(=C(/c1ccc(/C=C/C(=O)O)cc1)c1ccc2[nH]ncc2c1)c1ccc(F)cc1Cl [Brilanestrant],96.6%,100%
COc1cc(NC(C)CCCN)c2ncccc2c1 (configuration not stated) [Primaquine (Diphosphate)],91.2%,94%
CC(=O)Oc1cc(C)c(OC(C)=O)c2ccccc12 [Vitamin K4],95.5%,97%
O=C(OCC(O)CO)c1ccccc1Nc1ccnc2cc(Cl)ccc12 (configuration not stated) [Glafenine],100%,100%
O=[N+]([O-])c1ccc(O)c2ncccc12 [Nitroxoline],98.4%,100%
Cc1c(Cl)c(C)[n+]([O-])c(Cl)c1-c1noc(-c2cc(O)c(O)c([N+](=O)[O-])c2)n1 [Opicapone],99.2%,100%
CN[C@H]1CC[C@@H](c2ccc(Cl)c(Cl)c2)c2ccccc21 [Sertraline (hydrochloride)],100%,100%
CC1(C)CC[C@]2(C(=O)O)CC[C@]3(C)[C@H](C(=O)C=C4[C@@]5(C)C=C(C#N)C(=O)C(C)(C)[C@@H]5CC[C@]43C)[C@@H]2C1 [Bardoxolone],100%,100%
CCCCCCCCCCCC1=C(O)C(=O)C=C(O)C1=O [Embelin],100%,
CCOc1cc2ncc(C#N)c(Nc3ccc(F)c(Cl)c3)c2cc1NC(=O)/C=C/CN(C)C [Pelitinib],90.6%,97%
Cn1cnc([N+](=O)[O-])c1C[N+](C)(C)C/C=C/C(=O)Nc1cc2c(Nc3ccc(Cl)c(Br)c3)ncnc2cn1 [Tarloxotinib (bromide)],99.6%,100%
Cc1cc(Nc2ncc(Cl)c(Nc3ccccc3S(=O)(=O)C(C)C)n2)c(OC(C)C)cc1C1CCNCC1 [Ceritinib],100%,
Cc1cc2c(F)c(Oc3ncnn4cc(OC[C@@H](C)OC(=O)[C@H](C)N)c(C)c34)ccc2[nH]1 [Brivanib (alaninate)],100%,100%
C/C=C(/C(=C/C)c1ccc(O)cc1)c1ccc(O)cc1 [Dienestrol],99.7%,92%

SMILES,growth reduction [1],growth reduction [2]
CCN(CC)CCNC(=O)c1c(C)[nH]c(/C=C2\C(=O)Nc3ccc(-c4csc(-c5ccccc5)n4)cc32)c1C [Amcasertib],100%,100%
Cc1ccc(Sc2ccccc2N2CCNCC2)c(C)c1 [Vortioxetine],100%,100%
Clc1ccc(CSC(Cn2ccnc2)c2ccc(Cl)cc2Cl)cc1 (configuration not stated) [Sulconazole (mononitrate)],100%,100%
Cc1c(Cl)cccc1Nc1ccccc1C(=O)O [Tolfenamic Acid],100%,99%
O=C1NCCN1CCN1CCC(c2cn(-c3ccc(F)cc3)c3ccc(Cl)cc23)CC1 [Sertindole],93.6%,97%
COC(=O)/C=C/C(=O)OCCN1C(=O)CCC1=O [Diroximel fumarate],100%,100%
Cc1ccc(C(=O)Nc2ccc(CN3CCN(C)CC3)c(C(F)(F)F)c2)cc1C#Cc1cnc2cccnn12 [Ponatinib],100%,95%
CN1CC[C@@H](NC(=O)Nc2ccc(C#N)cc2)C[C@@H]1c1nc2ccccc2[nH]1 [Glasdegib],100%,98%
CN(Cc1cnc2nc(N)nc(N)c2n1)c1ccc(C(=O)N[C@@H](CCC(=O)O)C(=O)O)cc1 [Methotrexate],94.1%,95%
Cc1cc([C@H](C)Nc2nccc(N3C(=O)OC[C@@H]3[C@@H](C)F)n2)ncc1-c1ccnc(C(F)(F)F)c1,100%,97%
Cc1ccc(-n2[nH]c(C)c(N=Nc3cccc(-c4cccc(C(=O)O)c4)c3O)c2=O)cc1C [Eltrombopag (Olamine)],95.9%,100%
COc1cc(C)c2c(Oc3cccc(C(F)(F)F)c3)c(OC)cc(NC(C)CCCN)c2n1 (configuration not stated) [Tafenoquine (Succinate)],100%,100%
C=CC(=O)Nc1cc(Nc2nccc(-c3cn(C)c4ccccc34)n2)c(OC)cc1N(C)CCN(C)C [Osimertinib mesylate],100%,100%
COc1cc2c(Oc3ccc(NC(=O)C4(C(=O)Nc5ccc(F)cc5)CC4)cc3F)ccnc2cc1OCCCN1CCOCC1 [Foretinib],94.8%,99%
COc1ccc(Cl)c(Nc2nc3ccccc3nc2NS(=O)(=O)c2cccc(NC(=O)C(C)(C)N)c2)c1 [Pilaralisib],100%,100%
COc1cccc2c1c(O)c(C(=O)N(C)c1ccc(C(F)(F)F)cc1)c(=O)n2C [Tasquinimod],92.4%,
COc1cccc(OC)c1-c1cc(C(=O)NC2(C(=O)O)C3CC4CC(C3)CC2C4)nn1-c1ccnc2cc(Cl)ccc12 (configuration not stated) [Meclinertant],100%,100%
Cc1c2c(nn1C)CSCc1cc(n(C)n1)CSc1cc(c3ccccc3c1)OCCCc1c(C(=O)O)n(C)c3c-2c(Cl)ccc13,100%,100%
O=c1[nH]cnc2c1cnn2[C@@H]1O[C@H](CO)[C@@H](O)[C@H]1O [Allopurinol riboside],99.9%,100%
OC1(c2ccc(Cl)c(C(F)(F)F)c2)CCN(CCCC(c2ccc(F)cc2)c2ccc(F)cc2)CC1 [Penfluridol],100%,100%

SMILES,growth reduction [1],growth reduction [2]
COCc1c(C(C)C)nc(C(C)C)c(/C=C/[C@@H](O)C[C@@H](O)CC(=O)O)c1-c1ccc(F)cc1 [Cerivastatin (sodium)],93.6%,99%
CN(C(=O)CN(CCO)CC(=O)N(C)C(C)(C)Cc1ccccc1)C(C)(C)Cc1ccccc1 [Oxethazaine],100%,100%
CC[C@@]1(O)C[C@H](O[C@H]2C[C@H](N(C)C)[C@H](O[C@H]3C[C@H](O)[C@H](O[C@H]4CCC(=O)[C@H](C)O4)[C@H](C)O3)[C@H](C)O2)c2c(cc3c(c2O)C(=O)c2c(O)cccc2C3=O)[C@H]1C(=O)OC [Aclacinomycin A hydrochloride],100%,100%
O=C(NCc1c(F)cc(F)cc1F)c1cn2c(c(O)c1=O)C(=O)N1[C@H]3CC[C@H](C3)O[C@@H]1C2 [Bictegravir],100%,100%
CC(C)(C)Cn1c(N)nc2ccc(-c3[nH]c(C(C)(C)C)nc3-c3ccc(F)cc3)nc21 [Ralimetinib dimesylate],100%,97%
C#C[C@]1(O)CC[C@H]2[C@@H]3CCc4cc(O)ccc4[C@H]3CC[C@@]21C [Ethynyl Estradiol],99.9%,100%
CC(=O)O[C@]1(C(C)=O)CC[C@H]2[C@@H]3C=C(C)C4=CC(=O)CC[C@]4(C)[C@H]3CC[C@@]21C [Megestrol acetate],100%,91%
Cc1c(CN(C)C(=O)/C=C/c2cnc3c(c2)CCC(=O)N3)oc2ccccc12,100%,100%
O=C(O)CCCc1cc2cc(Cl)ccc2n1S(=O)(=O)c1ccc2ncsc2c1 [Lanifibranor],99.1%,99%
Oc1ccc2c(c1)CC[C@H](c1ccccc1)[C@@H]2c1ccc(OCCN2CCCC2)cc1 [Lasofoxifene (Tartrate)],98.2%,100%
C[C@@H]1CCc2ncc(F)cc2[C@H]2CCCN2c2ccn3ncc(c3n2)C(=O)N1 [Selitrectinib],96.9%,97%
C=C[C@@H]1C[C@]1(NC(=O)[C@@H]1C[C@@H](Oc2ncc(OC)c3ccc(Cl)cc23)CN1C(=O)[C@@H](NC(=O)OC(C)(C)C)C(C)(C)C)C(=O)NS(=O)(=O)C1CC1 [Asunaprevir],100%,100%
Cc1ccc(C(=O)Nc2ccc(CN3CCN(C)CC3)c(C(F)(F)F)c2)cc1C#Cc1cnc2[nH]ncc2c1,100%,100%
CCN(CC)CCOc1ccc(/C(=C(/Cl)c2ccccc2)c2ccccc2)cc1 [Enclomiphene (citrate)],100%,100%
C=C1C[C@H]2[C@@H]3CCC4=CC(=O)CC[C@@H]4[C@H]3CC[C@]2(C)[C@@]1(OC(C)=O)C(C)=O [Nestoron],93.2%,98%
Cc1cccc(/C=N/Nc2cc(N3CCOCC3)nc(OCCc3ccccn3)n2)c1 [Apilimod (mesylate)],97.4%,93%
CC(C)(C)c1nc(-c2cccc(NS(=O)(=O)c3c(F)cccc3F)c2F)c(-c2ccnc(N)n2)s1 [Dabrafenib (Mesylate)],98.3%,90%
Fc1ccc(C(c2ccc(F)cc2)N2CCN(C/C=C/c3ccccc3)CC2)cc1 [Flunarizine (dihydrochloride)],94.4%,98%
C[C@H](CCC(=O)O)[C@H]1CC[C@H]2[C@@H]3[C@H](O)C[C@@H]4C[C@H](O)CC[C@]4(C)[C@H]3CC[C@]12C [Chenodeoxycholic Acid],99%,99%
COc1cc(F)c(F)c(Nc2ccc(I)cc2F)c1NS(=O)(=O)C1(C[C@H](O)CO)CC1 [Refametinib],100%,100%
